Compound activity as filed in PubChem.
L3MBTL1 inh: inhibitors of human L3MBTL1. Q9Y468. AlphaScreen L3MBTL1–H3K9me1 peptide binding. Potency, µM (series often up to 57.1 µM), inactives show top-dose activity, negative = inhibition, usual class: inhibitors. hit rate 0.66% among 230,000. AID 485360; further: on the % scale 0 is the no-effect control and ±100 the full control effect; nearly all actives have a fitted effect of over 60% in size
Target sequence (Q9Y468 whole entry, looked up): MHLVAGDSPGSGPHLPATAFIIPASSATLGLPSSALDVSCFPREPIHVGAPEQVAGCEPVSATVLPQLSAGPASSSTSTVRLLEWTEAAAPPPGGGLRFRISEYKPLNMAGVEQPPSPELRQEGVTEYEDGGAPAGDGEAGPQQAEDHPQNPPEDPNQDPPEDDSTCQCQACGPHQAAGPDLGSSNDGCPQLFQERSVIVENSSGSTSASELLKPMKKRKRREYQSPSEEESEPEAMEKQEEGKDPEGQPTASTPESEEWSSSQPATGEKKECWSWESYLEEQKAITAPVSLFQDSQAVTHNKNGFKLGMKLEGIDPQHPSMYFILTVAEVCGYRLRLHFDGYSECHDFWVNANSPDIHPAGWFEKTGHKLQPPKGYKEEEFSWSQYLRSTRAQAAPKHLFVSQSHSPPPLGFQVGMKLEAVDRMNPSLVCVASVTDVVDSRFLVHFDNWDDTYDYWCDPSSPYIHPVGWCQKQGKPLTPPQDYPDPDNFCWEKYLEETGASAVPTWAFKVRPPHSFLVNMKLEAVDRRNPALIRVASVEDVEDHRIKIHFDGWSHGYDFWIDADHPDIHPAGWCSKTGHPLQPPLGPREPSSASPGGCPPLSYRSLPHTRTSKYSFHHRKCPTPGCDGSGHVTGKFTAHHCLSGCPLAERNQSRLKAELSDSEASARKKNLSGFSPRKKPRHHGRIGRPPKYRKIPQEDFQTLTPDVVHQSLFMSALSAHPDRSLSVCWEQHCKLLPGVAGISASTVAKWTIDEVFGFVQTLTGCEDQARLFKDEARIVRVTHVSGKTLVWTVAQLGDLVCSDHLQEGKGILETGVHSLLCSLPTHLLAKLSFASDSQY
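AlphaScreen assay: L3MBTL1 (50 nM final) was preincubated 30 min at room temperature with biotinylated H3(1-15)K9me1 peptide (75 nM final), then 30 min with library compounds; streptavidin donor and nickel chelate acceptor beads (10 ug/mL final) added, 30 min dark.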
Pol iota inh: inhibitors of human DNA polymerase iota; Q9UNA4; Pol iota fluorescent replication assay, 10 min; Potency, µM (series often up to 115 µM), for inactives: at the top dose activity, negative = inhibition, most hits filed as inhibitors; hit rate 1% among 390,000
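Fluorescent replication assay read twice, at 0 min and 10 min after adding 50 nM (final) substrate. Enzyme (10 nM) and compounds were first incubated 15 min at room temperature; enzyme-free buffer wells were negative controls.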
POLK inh: DNA polymerase kappa (human) inhibition; Q9UBT6; purified Pol kappa, fluorescent DNA synthesis assay, 10 min; Potency, µM (doses to about 107 µM), inactives show top-dose activity, negative = inhibition, most hits filed as inhibitors; hit rate 0.53% among 400,000; AID 588579; further: on the % scale 0 is the no-effect control and ±100 the full control effect
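Fluorescent qHTS in 1536-well format: enzyme (10 nM) and compound sat 15 min at room temperature before 50 nM substrate (final) was added. Signal taken at 0 and 10 min; no-enzyme buffer wells were negative controls.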
Pol eta inh: inhibitors of human DNA polymerase eta. Q9Y253. recombinant Pol eta, fluorescent DNA replication assay. Potency, µM (titrated, usually from 114 µM), without a hit: at the highest dose activity change, negative = inhibition, usual class: inhibitors. hit rate 1.2% among 390,000. AID 588591; further: on the % scale 0 is the no-effect control and ±100 the full control effect
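Pol eta (10 nM) was preincubated with compounds for 15 min at room temperature, after which fluorescent replication substrate (50 nM final) was added to start the reaction. Fluorescence was read kinetically at 0 and 10 min.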
WRN helicase inh: WRN helicase (human) inhibition. WRN helicase unwinding, fluorescent forked duplex, kinetic. Potency, µM (top dose mostly 114 µM), for inactives: at the highest dose activity change, negative = inhibition, hits mostly inhibitors. hit rate 0.46% among 360,000. AID 651768; further: on the % scale 0 is the no-effect control and ±100 the full control effect; nearly all actives have a fitted effect of over 55% in size
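Primary qHTS, 1536-well format. 20 nM WRN + compound, 15 min RT; start with 100 nM forked fluorophore/quencher duplex, 2 mM ATP (final); kinetic read ex 525/em 598 nm.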
Pol beta inh: inhibitors of human DNA polymerase beta | Potency, µM (titrated, usually from 114 µM), for the others: top-dose activity change, negative = inhibition, hits mostly inhibitors | P06746 | hit rate 1.3% among 340,000 | Pol beta primer extension/strand displacement, fluorescence kinetic; further: on the % scale 0 is the no-effect control and ±100 the full control effect
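Pol beta (10 nM) was preincubated with compound for 15 min at room temperature. The reaction was then started with 50 nM substrate and read immediately and after a further 10 min at room temperature.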
The depositor's hits bear a star; ? = inconclusive; · = not tested or not shown; [ ] = dose if it differs, or a comment. This is a sample that favours compounds with a hit; in the whole collection about 2.5% have one here. The call rests on the fitted dose curve; in most records, active means well fitted curve in the direction sought with a large enough effect; inconclusive means small, poorly fitted or top-dose-only effect, or another doubt; inactive means no such curve, though single readings can be large; an effect the other way counts as inactive or inconclusive. Potency means the concentration at half of the fitted maximal effect.

SMILES	L3MBTL1 inh	Pol iota inh	POLK inh	Pol eta inh	WRN helicase inh	Pol beta inh
O=C(Nc1cccc([N+](=O)[O-])c1)c1cnccn1	-9%	-47%	?	11µM*	-31%[57.1 µM]	40µM*
Cc1cc(=O)[nH]c(SCC(=O)Nc2ccc(C(=O)O)cc2)n1	·	10%	-3%	-9%	-8%[57.1 µM]	-14%
Cn1c2nc(=O)[nH]c(=O)c-2cc2ccccc21	·	7%	-20%	-23%	-9%	·
O=C(CCCN1C(=O)/C(=C\c2ccccc2)SC1=S)Nc1cccc(C(=O)O)c1	·	?	-2%	-16%	-18%	18%
Cc1ccnc(N/C=C(\C#N)c2nc(-c3cccc(Br)c3)cs2)c1	17%	?	-4%	-21%	-25%	35µM*
COc1cccc(Nc2ncccc2C(=O)NCc2ccccc2)c1	3%	6%	-17%	?	-12%	89µM*
O=C(O)/C=C/c1ccc(S(=O)(=O)NCc2ccco2)cc1	-24%	-22%	-23%	35µM*	-5%[11.6 µM]	-29%
Cc1cccc(-n2nc3c(c2NC(=O)c2ccc(Br)o2)CSC3)c1	·	-2%	-20%	-16%	-21%	56µM*
COc1ccc([C@H]2CC(=O)C=C(c3cccc(Cl)c3O)C2)cc1OC	-10%	26%	-4%	-14%	-17%	·
O=C(O)c1cscc1Cc1cccs1	·	·	·	-1%	11%	·
Cc1nnc(-c2cccc(Br)c2)c2cn(-c3ccccc3)nc12	4%	1%	-7%	-1%	2%	14%
COc1cc(C(=O)Nc2nc(OC)c(-c3ccccc3)c(OC)n2)cc(OC)c1OC	-19%	?	7%[60.1 µM]	-22%	-5%[57.1 µM]	45µM*
Cc1ccc(-c2cc(C(=O)N/N=C/c3ccccc3)n[nH]2)o1	·	12%	0%	-2%	4%	?
Cc1ccc(NC(=O)COc2cccc(/C=C3\SC(=S)N(CCC(=O)O)C3=O)c2)cc1Cl	·	50µM*	79µM*	45µM*	-15%[11.6 µM]	?
CCc1ccccc1NS(=O)(=O)c1ccc(OC)c2ncccc12	·	15%	9%	-10%	0%	1%
O=C(NC1CC(=O)N(c2ccccc2)C1)C(=O)c1c[nH]c2ccccc12 (stereo not drawn)	-4%	-6%	-10%	-5%	-3%	·
COc1ccc(NC(=O)CSc2nc(C)cc(C)c2C(=O)Nc2cccc(C)c2)cc1	·	-3%	-19%	-14%	·	12%
CC(Oc1ccccc1)C(=O)N=Nc1c(O)[nH]c2ccc([N+](=O)[O-])cc12 (stereo not drawn)	·	79µM*	-12%	35µM*	1%	-25%
CCSc1nnc(NC(=O)CSc2nnc(Cc3cccn3C)n2-c2ccc(C)cc2)s1	·	50µM*	-16%	-18%	-14%	?
Cc1cccc(NC(=O)CSC2=Nc3ccccc3C3=NC(CCC(=O)NCc4ccco4)C(=O)N23)c1 (stereo not drawn)	·	-3%	-19%	-12%	·	7%
O=C(CC1SC(=O)N(c2ccccc2)C1=O)Nc1ccc(Cl)cc1 (stereo not drawn)	-2%	58%	-19%	5%	25µM*	-12%
CCOC(=O)c1sc(NC(=O)c2nc3nc(C)cc(C(F)F)n3n2)c(C(=O)OC(C)C)c1C	·	-17%	-20%	89µM*	·	-10%
CC(Cc1ccc(O)c(O)c1)C(C)Cc1ccc(O)c(O)c1 (stereo not drawn)	·	45µM*	10µM*	28µM*	18µM*	·
COc1cc(Cl)c(NC2=CC(=O)C(=O)c3ccccc32)c(OC)c1	?	?	-1%	56µM*	8%	·
COc1cc(NC(=O)CNC(=O)Cn2c(C)cc3ccccc3c2=O)cc(OC)c1OC	·	7%	2%	-14%	5%	0%
SMILES	L3MBTL1 inh	Pol iota inh	POLK inh	Pol eta inh	WRN helicase inh	Pol beta inh
CCSS(=O)(=O)c1cccc2cccnc12	-8%	-2%	-6%	0%	32µM*	1%
Cc1cnc(NC(=O)/C=C/c2ccc(Br)o2)s1	4%	77%	-17%	?	-5%	?
O=C1S/C(=C\C=C\c2ccco2)C(=O)N1c1ccccc1	?	13µM*	45µM*	45µM*	-25%	32µM*
O=C1S/C(=C\c2cccs2)C(=O)N1c1ccc(O)cc1	·	1%	-10%	-21%	-1%	?
COc1ccc(C=C2C(=O)c3ccccc3C2=O)cc1O	·	18µM*	-8%	-30%	-21%	-5%
CCCCN(C(=O)c1cc(-c2ccco2)nc2ccccc12)c1c(N)n(CCCC)c(=O)[nH]c1=O	?	18µM*	79µM*	50µM*	?	·
O=C(CNS(=O)(=O)c1c(Cl)cccc1Cl)OCC(=O)c1ccc[nH]1	-23%	16µM*	?	45µM*	-4%[11.6 µM]	?
Cc1cc(OC(C)C(=O)NCC2CCC(C(=O)O)CC2)c2c(C)c(Cc3ccccc3)c(=O)oc2c1 (stereo not drawn)	-5%	79µM*	-14%	?	-6%[11.6 µM]	-36%
O=C1c2ccccc2-c2onc3ccc(NCCCn4ccnc4)c1c23	·	?	20µM*	79µM*	32µM*	25µM*
CCOc1ccc(C(=O)NC(=S)Nc2cc(C)ccn2)cc1[N+](=O)[O-]	11%	?	-4%	-7%	0%	32µM*
Cc1noc(/C=C/c2ccc(-c3ccccc3Cl)o2)c1[N+](=O)[O-]	·	?	420%	13µM*	-7%	36%
Cc1cc(SCC(=O)Nc2ccc(F)cc2F)nc(=O)[nH]1	·	?	-12%[60.1 µM]	?	·	16µM*
COc1cc2sc3cc(NCc4ccc(C)o4)ccc3c(=O)c2cc1OC	30%	22µM*	79µM*	-22%	-11%[11.6 µM]	·
C=CCNC(=O)c1ccc2c(=O)n(Cc3ccccc3OC)c(=S)[nH]c2c1	·	11%	-5%	-5%	1%	4%
COc1ccc(NC(=O)CSc2nnc(-c3cccs3)o2)cc1	·	7%	-3%	-20%	·	-9%
COc1ccc(NC(=S)NCCCCCC(=O)C[N+](=O)[O-])cc1	·	?	-4%	79µM*	-7%[11.6 µM]	-1%
